# Screening results: PubChem BioAssay, Johns Hopkins Ion Channel Center
# In the library only some 1.6% were active in any assay of this set; here they are far more common.
# KCNQ2 enhance = potentiators of rat KCNQ2 potassium channel; CHO-K1 KCNQ2, FluxOR thallium flux fluorescence; active compounds read high; B-score at 10 µM; actives 0.54% (n = 310,000); AID 2239, 2010;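 active means fluorescence ratio B-score at least 3 SD of library B-scores, with initial fluorescence B-score within 3 of them, cut at about 5.3 in these data; same plate scores as AID 2156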;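 further: B-score of peak minus minimum over baseline fluorescence ratio after K+ and Tl+ stimulus; positive B-score means potentiation of KCNQ2 with more thallium influx and brighter signal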
# Target sequence (O88943 whole entry, looked up): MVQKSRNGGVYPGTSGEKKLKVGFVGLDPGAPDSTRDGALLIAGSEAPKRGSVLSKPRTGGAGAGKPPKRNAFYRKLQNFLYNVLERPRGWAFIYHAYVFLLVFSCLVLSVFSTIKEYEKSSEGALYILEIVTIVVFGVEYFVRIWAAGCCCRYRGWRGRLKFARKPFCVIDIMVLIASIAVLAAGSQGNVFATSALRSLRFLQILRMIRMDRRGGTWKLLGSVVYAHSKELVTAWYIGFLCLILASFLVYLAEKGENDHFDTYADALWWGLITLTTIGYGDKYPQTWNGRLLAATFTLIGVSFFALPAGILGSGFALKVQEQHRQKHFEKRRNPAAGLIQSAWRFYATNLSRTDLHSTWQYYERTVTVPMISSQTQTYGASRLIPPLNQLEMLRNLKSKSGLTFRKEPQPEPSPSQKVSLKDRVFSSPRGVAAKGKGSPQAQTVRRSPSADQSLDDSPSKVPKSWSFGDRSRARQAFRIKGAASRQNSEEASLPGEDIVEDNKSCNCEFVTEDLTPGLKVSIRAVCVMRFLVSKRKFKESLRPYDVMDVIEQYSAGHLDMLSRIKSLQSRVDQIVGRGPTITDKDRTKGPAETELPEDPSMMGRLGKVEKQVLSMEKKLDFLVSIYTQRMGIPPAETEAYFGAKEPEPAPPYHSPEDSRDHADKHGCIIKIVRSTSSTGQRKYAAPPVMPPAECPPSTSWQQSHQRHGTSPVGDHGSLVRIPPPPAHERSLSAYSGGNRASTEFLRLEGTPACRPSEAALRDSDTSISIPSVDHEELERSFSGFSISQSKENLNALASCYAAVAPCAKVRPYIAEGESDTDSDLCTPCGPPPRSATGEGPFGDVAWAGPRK
# KCNQ2 block = rat KCNQ2 potassium channel inhibitors, primary screen, cell-based, CHO-K1, FluxOR thallium flux, B-score; 20 min; active compounds read low; B-score at 10 µM; actives 1.1% (n = 310,000); AID 2156, 2009;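 active means fluorescence ratio B-score at most minus 3 library SDs, with starting brightness B-score within 2 library SDs, cut at about -5.5 in these data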
# Kir21 conf inh = mouse Kir2.1 channel blockers, retest, confirmation, cell-based, FluxOR thallium flux, duplicate. AID 2032, 2009. shares compounds with KCNQ2 enhance. Tl flux remaining, % of negative control (active compounds read low), % at 10 µM. Kir2.1-expressing cells, FluxOR thallium flux fluorescence; active compounds read low. actives 41% (n = 2,300);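 active means Primary-screen hit whose thallium flux fell at least 3 control SD below untreated wells in both duplicates, with normal baseline fluorescence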;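 further: 0% = blank wells without stimulus and 100% = stimulated no-compound controls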
# HEK293 ctr = parental HEK293 activity in Kir2.1 inhibitor counter-screen; shares compounds with KCNQ2 enhance; AID 2105; actives 19% (n = 2,300); parental HEK293 cells, FluxOR thallium flux fluorescence; 0% = unstimulated blank wells; FluxOR signal as % of negative control (100 = no effect), % at 10 µM;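 active means dye signal at least 3 control SD above or below untreated wells in both duplicates, raw fluorescence within 3, either direction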;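 further: percent is based on the flux ratio of peak minus minimum fluorescence over baseline F0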
# CHO-K1 ctr = nonspecific thallium flux increase in parental CHO-K1, confirmation, counter-screen for KCNQ2 potentiator project, cell-based, FluxOR thallium flux, duplicate | shares compounds with KCNQ2 enhance | parental CHO-K1 cells, FluxOR thallium flux fluorescence; zero = vehicle mean+3SD, 100% = vehicle-minus-blank window | activity increase over 3SD of controls, % at 10 µM | actives 43% (n = 1,200) | AID 2282, 2010;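 active means signal rise of at least 3 SD above the untreated control mean, in both duplicate wells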;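 further: counter screen of KCNQ2 potentiator hits so any rise reflects channel-independent effects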
# KCNQ1 pot spec = human KCNQ1 channel potentiation off-target, confirmation, selectivity assay for KCNQ2 potentiator project, cell-based, CHO, FluxOR thallium flux; shares compounds with KCNQ2 enhance; CHO KCNQ1 stable, FluxOR thallium flux fluorescence; beyond 3SD, as % of vehicle-control signal; activation over 3SD threshold, % at 10 µM; actives 28% (n = 1,200);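 active means fluorescence ratio rise of at least 3 SD of vehicle wells above their mean, in both replicate wells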;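 further: 0% = vehicle mean plus 3 SD and 100% = vehicle minus unstimulated blank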
# KCNQ2 pot confirm = rat KCNQ2 channel potentiators, confirmation, cell-based, CHO, FluxOR thallium flux, duplicate | potentiation, less the hit threshold, % at 10 µM | shares compounds with KCNQ2 enhance | actives 68% (n = 1,200) | CHO-KCNQ2 cells, FluxOR thallium flux fluorescence;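 active means fluorescence ratio rising 3 SD or more over the vehicle control mean in both replicates, plus primary screen hit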;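 further: peak minus minimum thallium fluorescence divided by baseline after K/Tl stimulus; 0% = vehicle mean plus 3 SD and 100% = vehicle minus unstimulated blank difference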
# Kir2-1 sel = mouse Kir2.1 channel activation off-target, confirmation, selectivity assay for KCNQ2 potentiator project, cell-based, HEK293, FluxOR thallium flux. HEK293 Kir2.1, FluxOR thallium flux fluorescence. shares compounds with KCNQ2 enhance. actives 2% (n = 1,200). activity over 3SD threshold, % at 10 µM;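 active means fluorescence ratio rise of at least 3 SD above the vehicle-control mean, seen in both replicates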;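 further: 0% = vehicle mean plus 3 SD and 100% = vehicle minus no-stimulus blank window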
# KCNQ2 W236L pot = potentiators of retigabine-insensitive KCNQ2 W236L, mechanism study for KCNQ2 potentiator project, cell-based, rat KCNQ2 W236L, CHO, automated patch clamp | shares compounds with KCNQ2 enhance | automated patch clamp current | current increase over 3SD of negative controls (%), active compounds read high, % at 25 µM | actives 10% (n = 940) | AID 2558, 2010;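 active means current increase at least 3 SD of the untreated controls above them in both duplicate recordings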
# Numbers without * were called inactive; i = inactive; . = no result shown.
SMILES,KCNQ2 enhance,KCNQ2 block,Kir21 conf inh,HEK293 ctr,others
OCCCCNCc1ccc(OCc2ccc(Cl)cc2Cl)cc1,.,i,33%*,i,
Cc1c(C(=O)/C=C/N(C)C)nnn1-c1ccc(Cl)cc1C#N,0.71,i,.,.,
C/C(=N\NC(=O)C1CC1)c1ccc(N2CCOCC2)cc1,0.08,i,.,.,
O=C(Cn1ncc2c(=O)oc3ccccc3c21)N1CCc2ccccc2C1,1.5,i,.,.,
NC(=O)c1cc(S(=O)(=O)NCCc2ccc(S(N)(=O)=O)cc2)cs1,.,i,.,.,
Cc1nc(NC(=O)C2CCCC2)sc1Cc1ccc2c(c1)OCO2,0.1,i,.,.,
O=C(CN1CCCCC1)NNc1nc(-c2ccccc2)c2cc(Br)ccc2n1,11*,i,i,i,CHO-K1 ctr=75*;KCNQ1 pot spec=-11;KCNQ2 pot confirm=71*;Kir2-1 sel=-39;KCNQ2 W236L pot=i
CC(O)(C#CCN1CCOCC1)c1ccccc1 (configuration not stated),0.49,i,.,.,
Cc1cc(C)c2ccc(N)nc2c1O,12*,i,i,i,CHO-K1 ctr=-1;KCNQ1 pot spec=-24;KCNQ2 pot confirm=12*;Kir2-1 sel=-36;KCNQ2 W236L pot=i
Fc1cccc2sc(Nc3nc4c(F)cccc4s3)nc12,1.3,i,i,i,
Cc1cccc(-c2noc(CCCC(=O)N3CCOCC3)n2)c1,1.2,i,.,.,
O=C(NC12CC3CC(CC(C3)C1)C2)C1CCCN1C(=O)Nc1ccccc1 (configuration not stated),.,i,.,.,
Cc1ccccc1OCc1nnc(SCC(=O)NCc2ccccc2)n1C,.,i,.,.,
O=C(NC1CCC(C(=O)O)CC1)OCc1ccccc1 (configuration not stated),0.05,i,.,.,
CN(C(=S)NC(=O)/C=C/c1ccc(F)cc1)C1CCCCC1,.,i,.,.,
COc1ccc2c(c1)C(=NNc1ccc(C(=O)O)cc1)c1cc(OC)ccc1-2,7.5*,i,i,i,CHO-K1 ctr=-15;KCNQ1 pot spec=-17;KCNQ2 pot confirm=-18;Kir2-1 sel=-31
CC(O)CNc1nc2ccccc2n1-c1ncnc2sc3c(c12)CCC3 (configuration not stated),.,i,78%*,i,
Cc1ccc(NC(=O)CN2C(=O)NC3(CCCc4ccccc43)C2=O)cc1S(=O)(=O)N1CCOCC1 (configuration not stated),.,i,.,.,
CCC(=O)c1ccc(OCC(O)CNC(C)c2ccccc2)cc1 (configuration not stated),0.04,i,.,.,
COc1cccc(NC(=O)CN(C)C(=O)c2cccc(S(=O)(=O)N3CCN(c4ccccc4)CC3)c2)c1,0.05,i,.,.,
CCCCc1n[nH]c2c1/C(=N/OCC)CC(C)(C)C2,.,i,.,.,
CC(NC(=O)CCc1ccccc1)c1ccc2c(c1)OCO2 (configuration not stated),8.5*,i,i,i,CHO-K1 ctr=-3;KCNQ1 pot spec=-8;KCNQ2 pot confirm=45*;Kir2-1 sel=-47;KCNQ2 W236L pot=i
CC(O)c1nc2ccccc2n1CC(=O)N1CCN(c2ccccc2)CC1 (configuration not stated),.,i,.,.,
O=S(=O)(c1ccc(Cl)cc1)N1CCSC1c1ccco1 (configuration not stated),.,i,66%*,i,
c1cnc(SCCOc2cccc3ccccc23)nc1,.,i,.,.,
SMILES,KCNQ2 enhance,KCNQ2 block,Kir21 conf inh,HEK293 ctr,others
Cn1cc(SCC(=O)N2CCOCC2)c2ccccc21,.,i,.,.,
S=C1N(c2ccccc2)C(c2ccc(Br)cc2)N2CCCN12 (configuration not stated),.,i,.,.,
N#Cc1c(-c2ccco2)nc(SCC(=O)Nc2cccc(Cl)c2)[nH]c1=O,5.5*,i,i,i,CHO-K1 ctr=-13;KCNQ1 pot spec=-7;KCNQ2 pot confirm=7.4*;Kir2-1 sel=-30;KCNQ2 W236L pot=i
Cc1cccc(C(=O)NNc2ncnc3c2cnn3C)c1,.,i,.,.,
Cc1ccc(CC(CC(=O)O)C(=O)NCc2ccccc2)cc1 (configuration not stated),.,i,.,.,
O=C(CCC(=O)Nc1ccc(Cl)cc1Cl)N/N=C/c1ccc([N+](=O)[O-])o1,.,i,.,.,
O=C(NC(=S)Nc1ccccc1F)c1ccc(Br)o1,16*,i,i,i,CHO-K1 ctr=57*;KCNQ1 pot spec=-16;KCNQ2 pot confirm=67*;Kir2-1 sel=-19;KCNQ2 W236L pot=i
COCC(=O)O[C@]1(CCN(C)CCCc2nc3ccccc3[nH]2)CCc2cc(F)ccc2[C@@H]1C(C)C,.,i,31%*,i,
COC(=O)NNC(=O)C(C)Oc1ccc(Cl)cc1Cl (configuration not stated),.,i,.,.,
Cc1cccc(NC(=O)C2(c3ccccc3)CC2(Cl)Cl)c1 (configuration not stated),.,i,.,.,
Cc1c2cnn(CC(=O)N3CCOCC3)c(=O)c2c(C)n1Cc1ccccc1F,0.1,i,.,.,
COc1ccccc1OCCCc1c(C)n[nH]c1C,5.8*,i,i,i,CHO-K1 ctr=42*;KCNQ1 pot spec=-8;KCNQ2 pot confirm=-6;Kir2-1 sel=-47;KCNQ2 W236L pot=i
Cc1nc(C)n(CC(C)C(=O)N2CCN(S(=O)(=O)c3ccccc3)CC2)n1 (configuration not stated),0.05,i,.,.,
COc1ccccc1NC(=S)NCCc1c[nH]c2ccccc12,0.21,i,72%*,i,
COc1ncnc2c1sc1nc(-c3ccccc3)c3c(c12)CCCC3,0.04,i,.,.,
c1ccc(COn2nnc3ccccc32)c(COn2nnc3ccccc32)c1,.,i,72%*,i,
CCCc1cc(=O)[nH]c2nnc(SCC(=O)NC3CCCCC3)n12,0.06,i,.,.,
CCOc1ccc(NS(=O)(=O)c2ccc(OC)c(C)c2)cc1,0.35,i,i,i,
O=C(CNC(=O)c1ccc(F)cc1)Nc1ccccc1C(F)(F)F,0.04,i,.,.,
O=C(Nc1cccnc1)Nc1cccc(F)c1,6.7*,i,i,i,CHO-K1 ctr=2.5*;KCNQ1 pot spec=7.3*;KCNQ2 pot confirm=16*;Kir2-1 sel=-21;KCNQ2 W236L pot=18%*
O=C(NCCN1CCCC1=O)C1CCC(=O)N(CCc2cccc(F)c2)C1 (configuration not stated),0.48,i,.,.,
O=C(CC(c1ccccc1)c1cc(Br)ccc1O)NCc1ccco1 (configuration not stated),18*,i,.,.,CHO-K1 ctr=-7;KCNQ1 pot spec=-1;KCNQ2 pot confirm=67*;Kir2-1 sel=-66;KCNQ2 W236L pot=i
COc1ccc(OCC(O)CNS(=O)(=O)c2ccc(C)cc2)cc1 (configuration not stated),.,i,.,.,
